Measured values published in PubChem BioAssay AID1159580 (chemical genetic matrix, 2015).
“And” between values parts separate entries of the source, which are not always exact repeats. Equal entries are not always repeated. Screen size: about 5,500 compounds; about 2,000 (36%) were called active. Another 18% or so got no clear call; they are omitted. Cut-off read from the data, not from the text of the source: active = normalized growth mostly below about 0.91 (no sharp cut-off); inconclusive = no clear call, values can overlap the other calls; inactive = mostly above about 0.92. The list shows a part of the results.

Assay: chemical genetic growth profiling, strain panel (AID 1159580);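 note: tested at 20 µM; growth read once vehicle control cultures reached saturation at 30 °C; 1 = growth at the plate median or of vehicle wells; lower values mean less growth of the strain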
Details: S. cerevisiae deletion strains, growth OD

Measured: normalized growth

CCN(CC)CCOC(=O)C1(C2CCCCC2)CCCCC1
inactive: locus YJR066W, strain TOR1, hits give low values 0.951 | locus YJR075W, strain HOC1, hits give low values 0.952 and 0.974 | locus YKL009W, strain mrt4, hits give low values 0.971 | locus YKL068W, hits give low values 0.992 | locus YKL085W, strain MDH1 (second series), hits give low values 0.963 | locus YKL085W, strain MDH1, hits give low values 0.963 | locus YKL160W, strain elf1, hits give low values 1.01 | locus YKR001C, strain vps1, hits give low values 1 | locus YKR026C, strain gcn3, hits give low values 0.982 | locus YKR091W, strain srl3, hits give low values 0.978 | locus YLL001W, strain dnm1, hits give low values 0.998 | locus YLL026W, hits give low values 0.997 | locus YLL041C, strain sdh2, hits give low values 0.987 | locus YLR027C, strain aat2, hits give low values 0.994 | locus YLR039C, strain RIC1, hits give low values 1.3 | locus YLR058C, strain SHM2, hits give low values 0.985 | locus YLR102C, strain apc9, hits give low values 0.987 | locus YLR113W, strain HOG1, hits give low values 1.05 | locus YLR221C, strain rsa3, hits give low values 0.952 | locus YLR258W, strain gsy2, hits give low values 0.955 | locus YLR262C, strain YPT6 (second series), hits give low values 1.04 | locus YLR262C, strain YPT6, hits give low values 1.25 | locus YLR268W, strain sec22, hits give low values 0.965 | locus YLR320W, strain mms22, hits give low values 0.93 | locus YLR330W, strain CHS5, hits give low values 0.999 | locus YLR342W, strain FKS1 (second series), hits give low values 0.905 | locus YLR342W, strain FKS1, hits give low values 0.983 | locus YLR357W, strain rsc2, hits give low values 0.965 | locus YLR370C, strain arc18, hits give low values 0.979 | locus YLR371W, strain rom2, hits give low values 0.973 | locus YLR384C, strain iki3, hits give low values 0.993 | locus YLR418C, strain cdc73, hits give low values 0.847 | locus YML016C, strain PPZ1, hits give low values 0.997 | locus YML032C, strain rad52, hits give low values 0.966 | locus YML120C, strain ndi1, hits give low values 0.985 | locus YML124C, strain tub3, hits give low values 0.984 | locus YMR058W, strain fet3, hits give low values 0.983 | locus YMR078C, strain ctf18, hits give low values 0.978 | locus YMR125W, strain sto1, hits give low values 0.946 | locus YMR129W, hits give low values 0.972 | locus YMR205C, strain PFK2, hits give low values 0.985 | locus YMR223W, strain ubp8, hits give low values 0.932 | locus YMR231W, strain pep5, hits give low values 0.985 | locus YMR263W, strain SAP30, hits give low values 0.984 and 1 | locus YMR307W, strain GAS1, hits give low values 1.23 and 1.02 | locus YNL067W, strain RPL9B, hits give low values 0.979 | locus YNL071W, strain lat1, hits give low values 0.951 | locus YNL128W, strain TEP1, hits give low values 1.02 | locus YNL153C, strain GIM3, hits give low values 0.966 and 0.991 | locus YNL175C, strain NOP13, hits give low values 1.02 | locus YNL183C, strain NPR1, hits give low values 0.995 | locus YNL197C, strain WHI3, hits give low values 1.06 | locus YNL209W, strain ssb2, hits give low values 0.947 | locus YNL224C, strain SQS1, hits give low values 1.01 | locus YNL233W, strain BNI4, hits give low values 0.962 | locus YNL248C, strain rpa49, hits give low values 0.948 | locus YNL250W, strain rad50, hits give low values 0.979 | locus YNL271C, strain bni1, hits give low values 0.973 | locus YNL298W, strain CLA4, hits give low values 1 | locus YNL307C, strain MCK1, hits give low values 0.968 | locus YNL322C, strain KRE1 (second series), hits give low values 0.979 | locus YNR049C, strain mso1, hits give low values 0.979 | locus YNR052C, strain pop2, hits give low values 0.961 | locus YOL012C, strain htz1 0.807 | locus YOL147C, strain pex11, hits give low values 0.99 | locus YOR001W, strain rrp6, hits give low values 1.01 | locus YOR061W, strain CKA2, hits give low values 1 | locus YOR069W, strain VPS5, hits give low values 0.994 | locus YOR070C, strain gyp1, hits give low values 0.968 | locus YOR080W, strain dia2, hits give low values 0.982 | locus YOR083W, strain WHI5 (second series), hits give low values 1.02 | locus YOR083W, strain WHI5, hits give low values 0.965 | locus YOR106W, strain vam3, hits give low values 1 | locus YOR136W, strain idh2, hits give low values 0.998 | locus YOR144C, strain elg1, hits give low values 0.997 | locus YOR184W, strain ser1, hits give low values 0.992 | locus YOR231W, strain MKK1, hits give low values 1.04 | locus YOR265W, strain rbl2, hits give low values 0.991 | locus YOR270C, strain vph1, hits give low values 0.85 | locus YOR290C, strain snf2, hits give low values 0.939 | locus YOR316C, strain cot1, hits give low values 0.992 | locus YPL051W, strain arl3, hits give low values 0.984 | locus YPL055C, strain LGE1, hits give low values 0.986 | locus YPL078C, strain atp4, hits give low values 1.01 | locus YPL106C, strain sse1, hits give low values 0.939 | locus YPL240C, strain hsp82, hits give low values 0.984 | locus YPL241C, strain CIN2, hits give low values 0.998 | locus YPL256C, strain CLN2, hits give low values 1.05 | locus YPR119W, strain clb2, hits give low values 0.99 | locus YPR141C, strain kar3, hits give low values 0.993 | locus YPR163C, strain tif3, hits give low values 0.988 | locus YPR167C, strain met16, hits give low values 0.983 | strain wtn01, hits give low values 0.957
